The nature of experiment [1]: qHTS assay to identify small molecule antagonists of the thyroid receptor (TR) signaling pathway - cell viability counter screen (AID 743064). Note: nearly all actives have a fitted effect of over 50% in size. Note: potency is the fitted concentration of half-maximal effect. In short, it runs like this:
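GH3.TRE-Luc rat pituitary cells carrying a TRE-luciferase reporter were treated with compound plus 1 nM T3 (final) for 23.5 h at 37 °C. Viability was then read in the same wells by CellTiter-Fluor fluorescence after a further 30 min.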

Experiment [2] can be described thus: qHTS assay to identify small molecule antagonists of the thyroid receptor (TR) signaling pathway (AID 743065). For activity, negative = inhibition: series mostly up to about 70 µM. Note: nearly all actives have a fitted effect of over 55% in size. Note: potency is the fitted concentration of half-maximal effect. In short, it runs like this:
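GH3.TRE-Luc rat pituitary cells carrying two TR response elements driving luciferase were plated for 4 h, given compound plus 1 nM T3 (final), and incubated 23.5 h at 37 C. ONE-Glo luminescence measured reporter inhibition; CellTiter-Fluor fluorescence tracked cytotoxicity.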
Background: qHTS replaces the single test concentration by a dilution series.

Experiment [3] relates to thyroid hormone receptor (rat, GH3 cells). The experiment in a line: qHTS assay to identify small molecule agonists of the thyroid receptor (TR) signaling pathway (AID 743066; calls by dose curve; note: potency is the fitted concentration of half-maximal effect).
For experiment [4], the target named is Estrogen receptor (Homo sapiens) (UniProt P03372). The experiment in a line: qHTS assay to identify small molecule antagonists of the estrogen receptor alpha (ER-alpha) signaling pathway (AID 743069; active = well fitted curve in the direction sought with a large enough effect in the signal ratio in the repeat runs, not every such curve was filed as active; the % refers to the signal ratio). In short, it runs like this:
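Estradiol-stimulated ER-alpha-UAS-bla HEK293 cells, 18 hr compound exposure at 37C. LiveBLAzer B/G substrate, 2 hr RT, fluorescence read.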

Experiment [5] has the same target. The experiment in a line: qHTS assay to identify small molecule agonists of the estrogen receptor alpha (ER-alpha) signaling pathway (AID 743075; calls by dose curve;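 note: HEK293 GripTite cells with ER-alpha and UAS-driven beta-lactamase reporter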).
The target is the same in experiment [6]. The experiment in a line: qHTS assay to identify small molecule agonists of the estrogen receptor alpha (ER-alpha) signaling pathway using the BG1 cell line (AID 743079). Note: nearly all actives have a fitted effect of over 20% in size. Note: potency is the fitted concentration of half-maximal effect.
Experiment [7] is described as follows: qHTS assay to identify small molecule antagonists of the estrogen receptor alpha (ER-alpha) signaling pathway using the BG1 cell line (AID 743080; calls by dose curve;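 note: BG1 cells stimulated with 17beta-estradiol alongside compound; series mostly up to about 70 µM; nearly all actives have a fitted effect of over 25% in size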). The essentials: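 Readout is ONE-Glo luminescence, taken 30 min at room temperature after reagent addition, preceded by a CellTiter-Fluor viability read; BG1-Luc-4E2 cells had received compound and 17beta-estradiol for 21.5 h at 37 C.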

Experiment [8] can be described thus: qHTS assay to identify small molecule antagonists of the estrogen receptor alpha (ER-alpha) signaling pathway using the BG1 cell line - cell viability counter screen (AID 743081).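 Note: compound given together with 17beta-estradiol as the ER stimulus; series mostly up to about 70 µM; nearly all actives have a fitted effect of over 45% in size.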
A further experiment deals with Aromatase (Homo sapiens) (UniProt P11511). The experiment in a line: qHTS assay to identify aromatase inhibitors (AID 743083). Note: series mostly up to about 70 µM; nearly all actives have a fitted effect of over 55% in size.
Aromatase (Homo sapiens), sequence (P11511 whole entry, looked up): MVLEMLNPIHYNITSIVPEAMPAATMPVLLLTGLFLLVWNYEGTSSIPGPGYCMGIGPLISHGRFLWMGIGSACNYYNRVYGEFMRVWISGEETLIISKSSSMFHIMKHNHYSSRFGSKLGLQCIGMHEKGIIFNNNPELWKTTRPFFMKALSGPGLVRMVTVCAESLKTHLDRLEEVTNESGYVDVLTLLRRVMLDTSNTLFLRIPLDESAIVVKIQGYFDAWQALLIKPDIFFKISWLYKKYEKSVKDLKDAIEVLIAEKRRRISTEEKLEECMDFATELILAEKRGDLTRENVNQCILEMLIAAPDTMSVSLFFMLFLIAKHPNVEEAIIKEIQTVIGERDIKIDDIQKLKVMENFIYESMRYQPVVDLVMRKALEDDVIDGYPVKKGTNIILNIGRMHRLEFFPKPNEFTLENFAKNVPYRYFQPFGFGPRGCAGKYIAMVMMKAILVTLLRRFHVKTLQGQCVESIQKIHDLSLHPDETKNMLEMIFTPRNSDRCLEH
Experiment [9] can be described thus: qHTS assay to identify small molecule antagonists of the estrogen receptor alpha (ER-alpha) signaling pathway - cell viability counter screen (AID 743074; calls by dose curve;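 note: HEK293 cells carrying ER-alpha-UAS-bla reporter stimulated with 17beta-estradiol; nearly all actives have a fitted effect of over 45% in size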).

Inconclusive results are not listed. Values without a mark were called inactive. Activity calls are given as the source filed them. Unless noted, calls come from the whole dose curve; as a rule, active = well fitted curve in the direction sought with a large enough effect in the repeat runs; inconclusive = weak or mixed curves; inactive = no such curve, though single readings can be large; an effect the other way counts as inactive or inconclusive.

This note sets out measurements from PubChem BioAssay (Tox21).
% is set by controls: 0 for no effect and ±100 for the full control effect.

Estrogen receptor (Homo sapiens), sequence (P03372 whole entry, looked up): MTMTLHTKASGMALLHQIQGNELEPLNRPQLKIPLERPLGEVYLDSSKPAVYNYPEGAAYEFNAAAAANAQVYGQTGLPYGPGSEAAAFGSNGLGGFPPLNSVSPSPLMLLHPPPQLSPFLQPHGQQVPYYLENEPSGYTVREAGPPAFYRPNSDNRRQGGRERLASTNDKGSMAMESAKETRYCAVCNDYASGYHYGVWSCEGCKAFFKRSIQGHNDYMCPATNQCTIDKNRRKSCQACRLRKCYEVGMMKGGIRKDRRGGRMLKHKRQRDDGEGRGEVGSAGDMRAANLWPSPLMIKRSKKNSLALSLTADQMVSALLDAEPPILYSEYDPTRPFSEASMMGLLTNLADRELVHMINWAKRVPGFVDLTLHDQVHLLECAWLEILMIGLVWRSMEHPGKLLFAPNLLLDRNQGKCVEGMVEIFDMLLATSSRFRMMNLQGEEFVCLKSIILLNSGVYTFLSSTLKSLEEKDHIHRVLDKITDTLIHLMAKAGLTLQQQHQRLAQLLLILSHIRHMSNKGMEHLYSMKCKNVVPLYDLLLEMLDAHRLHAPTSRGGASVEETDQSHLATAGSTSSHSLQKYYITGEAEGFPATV

On to `C=CCCCCCCCCCCC`, for which the activity change, negative = cytotoxic in [1] is -6.91% [at 8.44 µM]. Moreover, the values for the activity, negative = inhibition (in experiment [2]; in [4]; with Aromatase (Homo sapiens)) were 8.56% [at 8.44 µM], -5.51% [at 6.71 µM] and 6.54% [at 8.47 µM], respectively. In addition, the values for the activation in experiment [3], in experiment [5] and in experiment [6] were -1.31% [at 8.08 µM], -3.33% [at 6.71 µM] and -5.04% [at 8.47 µM], respectively. The activity change, negative = inhibition in experiment [7] was -1.81% [at 8.47 µM]. Besides, the activity change, negative = cytotoxicity in experiment [8] was 2.93% [at 8.47 µM].

As for `c1ccc(CNc2ncnc3nc[nH]c23)cc1`, the Potency entry in experiment [1], in experiment [2], in experiment [3] and in [9] was “inactive” each time. The molecule was called inactive in [8].

As for `O=c1[nH]c(=O)c2ccccc2o1`, the Potency result in experiment [1], in experiment [2], in experiment [3] and in experiment [9] was “inactive” each time. The call (in [8]; with Aromatase (Homo sapiens)) was inactive.

With `CC(C)CCCCCCOC(=O)C1CCCCC1C(=O)OCCCCCCC(C)C` (configuration not stated), the Potency result in experiment [1], in [2], in experiment [3], in experiment [9], in experiment [5] and in [6] was “inactive” each time. Moreover, the result (in experiment [7]; in experiment [8]; with Aromatase (Homo sapiens)) was inactive.

As to `CC(=O)OCC(=O)[C@@]1(O)[C@H](OC(C)=O)C[C@H]2[C@@H]3CCC4=CC(=O)C=C[C@]4(C)[C@@]3(F)[C@@H](O)C[C@@]21C`, the Potency entry in experiment [1], in experiment [2], in experiment [3], in experiment [9] and in [5] was “inactive” each time. The result (in experiment [8]; with Aromatase (Homo sapiens)) was inactive.

For `C[C@@H]1C[C@H]2[C@@H]3C[C@H](F)C4=CC(=O)C=C[C@]4(C)[C@@]3(F)[C@@H](O)C[C@]2(C)[C@@]1(O)C(=O)CO`, the Potency result in experiment [1], in [2], in [3] and in experiment [9] was “inactive” each time. The molecule was called inactive (in experiment [8]; with Aromatase (Homo sapiens)).

Take `CC(C)COC(=O)CCCCC(=O)OCC(C)C`: the Potency entry in experiment [1], in experiment [2], in [3] and in [9] was “inactive” in each case. Besides, the outcome (in experiment [8]; with Aromatase (Homo sapiens)) was inactive.

On to `C[N+](C)(C)CC(O)CCl` (configuration not stated), for which the Potency result in experiment [1], in experiment [2], in [3], in experiment [4], in experiment [9] and in experiment [5] was “inactive” throughout. Further, the Potency entry in experiment [6] was “inactive”. In addition, the result (in experiment [8]; with Aromatase (Homo sapiens)) was inactive.

Regarding `O=C(O)CCNC(=O)c1ccccc1`, the Potency entry in experiment [1], in experiment [2], in experiment [4], in [9] and in experiment [5] was “inactive” each time. Besides, the Potency in experiment [3] is 11.9 µM (active). Moreover, the molecule was called inactive (in [7]; in experiment [8]; with Aromatase (Homo sapiens)).

Consider `CC(=O)c1ccc2c(c1)CCCC2`, for which the Potency result in [1], in experiment [2], in experiment [3], in experiment [4] and in experiment [9] was “inactive” in each case. Further, the molecule was classed as inactive (in experiment [7]; in experiment [8]; in the experiment with Aromatase (Homo sapiens)).

As for `OCCCCCCCl`, the Potency entry in experiment [1], in [2], in experiment [3], in [4], in experiment [9] and in experiment [5] was “inactive” in each case. For the same molecule, the molecule was classed as inactive (in [7]; in experiment [8]; with Aromatase (Homo sapiens)).

On to `C=CCOc1c(Br)cc(Br)cc1Br`, for which the Potency entry in [1], in experiment [2], in [3], in [4], in experiment [5] and in experiment [6] was “inactive” each time. Besides, the result (in experiment [7]; in experiment [8]; in the experiment with Aromatase (Homo sapiens)) was inactive.

For `CCCCCCCCCOCC1CO1` (configuration not stated), the Potency entry in experiment [1], in [2], in experiment [3] and in experiment [9] was “inactive” each time. The outcome in experiment [8] was inactive.

`CCCCC(CC)C(=O)OC(C)C` (configuration not stated): the Potency entry in [1], in experiment [2], in experiment [3] and in experiment [9] was “inactive” each time. Further, the molecule was classed as inactive (in [8]; with Aromatase (Homo sapiens)).

As to `CCCOC(=O)CCCCC(=O)OCCC`, the Potency entry in [1], in experiment [2], in experiment [3], in experiment [4], in experiment [9] and in experiment [5] was “inactive” each time. Moreover, the Potency result in experiment [6] was “inactive”. The molecule was classed as inactive (in experiment [7]; in the experiment with Aromatase (Homo sapiens)).

Take `SCCSCCS`: the Potency entry in experiment [1], in experiment [2], in experiment [3] and in [9] was “inactive” each time. Further, the molecule was classed as inactive (in experiment [8]; in the experiment with Aromatase (Homo sapiens)).

Consider `CCC(O)C(C)(C)C` (configuration not stated), for which the Potency entry in [1], in [2], in experiment [3], in experiment [4], in experiment [9] and in [5] was “inactive” each time. Further, the molecule was classed as inactive (in [7]; in [8]; with Aromatase (Homo sapiens)).

For `C[C@H]1O[C@H](O[C@H]2[C@H](O)[C@@H](O)[C@@H](O[C@H]3[C@H](O)[C@@H](O)[C@H](O)O[C@@H]3CO)O[C@@H]2CO)[C@H](O)[C@@H](O)[C@@H]1N[C@H]1C=C(CO)[C@@H](O)[C@H](O)[C@H]1O`, the Potency entry in experiment [1], in experiment [2], in [3] and in experiment [9] was “inactive” in each case. In addition, the molecule was classed as inactive (in experiment [8]; with Aromatase (Homo sapiens)).

Take `CCC(C)(C)C1CCC(=O)CC1`: the Potency entry in [1], in experiment [2], in experiment [3], in [4], in experiment [9] and in experiment [5] was “inactive” in each case. The molecule was classed as inactive (in experiment [7]; in experiment [8]; with Aromatase (Homo sapiens)).

For the molecule `O=C(c1ccc2c(c1)C(=O)OC2=O)c1ccc2c(c1)C(=O)OC2=O`, the Potency entry in experiment [1], in experiment [2], in experiment [3] and in experiment [9] was “inactive” throughout. In addition, the call (in [8]; in the experiment with Aromatase (Homo sapiens)) was inactive.

As for `O=P(O)(O)OCC(O)CO` (configuration not stated), the Potency result in [1], in experiment [2], in experiment [3], in experiment [4], in experiment [5] and in [6] was “inactive” each time. Moreover, the molecule was called inactive (in experiment [7]; in [8]; with Aromatase (Homo sapiens)).

As to `Nc1cc(S(=O)(=O)O)ccc1S(=O)(=O)O`, the Potency entry in experiment [1], in experiment [2], in experiment [3] and in experiment [9] was “inactive” in each case. Further, the call (in experiment [8]; with Aromatase (Homo sapiens)) was inactive.

Turning to `CC(=O)OC(C)(C)Cc1ccccc1`, the Potency entry in experiment [1], in experiment [2], in experiment [3] and in experiment [9] was “inactive” in each case. Moreover, the call in experiment [8] was inactive.

With `CCC(C)(CCC(C)C)C(=O)[O-].CCC(C)(CCC(C)C)C(=O)[O-].[Zn+2]` (configuration not stated), the Potency result in experiment [1], in experiment [2], in experiment [3] and in [9] was “inactive” each time. In [8], the result was inactive.

Regarding `CC(C)CCC(=O)CCC(C)C`, the Potency result in [1], in [2], in [3], in [4], in experiment [5] and in experiment [6] was “inactive” throughout. In addition, the outcome (in [7]; in experiment [8]; with Aromatase (Homo sapiens)) was inactive.

Turning to `Cc1ccccc1C(=O)N1CC/C(=N\OS(=O)(=O)O)c2ccc(Cl)cc21`, the Potency result in experiment [1], in [2], in [3], in experiment [4], in experiment [5] and in experiment [6] was “inactive” throughout. The outcome (in experiment [7]; in experiment [8]; in the experiment with Aromatase (Homo sapiens)) was inactive.

For `CC(=O)c1ccc(OCC(=O)N2CCCCC2)cc1`, the Potency entry in experiment [1], in experiment [2], in experiment [3], in experiment [4], in experiment [9] and in experiment [5] was “inactive” throughout. For the same molecule, the Potency in experiment [6] is 18.8 µM (active). In addition, the molecule was called inactive with Aromatase (Homo sapiens).

On to `O=C1NC2NC(=O)NC2N1` (configuration not stated), for which the Potency result in experiment [1], in [2], in experiment [3] and in experiment [9] was “inactive” each time. The result (in [8]; in the experiment with Aromatase (Homo sapiens)) was inactive.

On to `C=CCOCC(CO)(COCC=C)COCC=C`, for which the Potency entry in experiment [1], in [2], in experiment [3], in experiment [4], in [5] and in experiment [6] was “inactive” each time. Also, the molecule was classed as inactive (in experiment [7]; in experiment [8]; with Aromatase (Homo sapiens)).

Regarding `CCCCC(C)C(=O)O` (configuration not stated), the Potency entry in experiment [1], in experiment [2], in [3] and in experiment [9] was “inactive” throughout. In addition, the outcome (in experiment [8]; in the experiment with Aromatase (Homo sapiens)) was inactive.

For the molecule `Oc1ccccc1Cc1ccccc1O`, the Potency entry in [1], in experiment [3] and in experiment [6] was “inactive” each time. In addition, the molecule was classed as inactive (in experiment [7]; in [8]; with Aromatase (Homo sapiens)).

For the molecule `Cc1ccc(S(=O)(=O)NC(=O)NC2CCCCCCC2)cc1`, the Potency entry in [1], in experiment [2], in [3] and in experiment [9] was “inactive” each time. Also, the result (in experiment [8]; with Aromatase (Homo sapiens)) was inactive.

Consider `O=C(CN1CCN(Cc2ccc3c(c2)OCO3)CC1)N1c2ccccc2Sc2ccccc21`, for which the Potency was 29.8 µM (active) in experiment [1] and 26.6 µM (active) in experiment [2]. For the same molecule, in [9], the Potency entry was “inactive”. Also, the call (in experiment [8]; with Aromatase (Homo sapiens)) was inactive.
